A short description of assay [1]: qHTS of pediatric cancer cell lines to identify multiple opportunities for drug repurposing: Primary screen for BT-12 cells (AID 1347101). Note: nearly all actives have a fitted effect of over 25% in size. Note: potency is the fitted concentration of half-maximal effect. The essentials: (§1)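 Cells (500-1,000/well) rested 5 h, then received compounds for 48 h; metabolically active cells were measured by CellTiter-Glo luminescence. Final concentrations spanned up to 46 µM (MIPE, 11-point) or 0.59 nM-46 µM (NPC, 8-point) in primary screens, 11-point in follow-ups.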
Background: qHTS replaces the single test concentration by a dilution series.

Assay [2] in a line: qHTS of pediatric cancer cell lines to identify multiple opportunities for drug repurposing: Primary screen for Rh18 cells (AID 1347102). Note: nearly all actives have a fitted effect of over 65% in size. Note: potency is the fitted concentration of half-maximal effect. The procedure, abridged: (§2)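 Viability after 48 h compound treatment at 37C, 500-1,000 cells/well, read as ATP luminescence with CellTiter-Glo. Primary screens used 11-point (MIPE, 0.78 nM-46 µM) or 8-point (NPC, 0.59 nM-46 µM) final concentrations; follow-up screens used 11-point dilutions.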

A short description of assay [3]: qHTS of pediatric cancer cell lines to identify multiple opportunities for drug repurposing: Primary screen for OHS-50 cells (AID 1347103). Note: nearly all actives have a fitted effect of over 40% in size. Note: potency is the fitted concentration of half-maximal effect. The procedure, abridged:
as §1

The nature of assay [4]: qHTS of pediatric cancer cell lines to identify multiple opportunities for drug repurposing: Primary screen for RD cells (AID 1347104). Note: nearly all actives have a fitted effect of over 55% in size. Note: potency is the fitted concentration of half-maximal effect. The procedure, abridged:
(§3)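 Quantitative HTS format: each compound titrated (MIPE 11 points from 0.78 nM, NPC 8 points from 0.59 nM) onto cells plated 5 hours earlier. After 48 h at 37 degrees C, CellTiter-Glo luminescence was recorded.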

Assay [5] can be described thus: qHTS of pediatric cancer cell lines to identify multiple opportunities for drug repurposing: Primary screen for MG 63 (6-TG R) cells (AID 1347105). Note: nearly all actives have a fitted effect of over 50% in size. The essentials:
as §3

Assay [6] in a line: qHTS of pediatric cancer cell lines to identify multiple opportunities for drug repurposing: Primary screen for control Hh wild type fibroblast cells (AID 1347106).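 Note: series mostly up to about 46 µM; a drop in luminescence marks cytotoxicity and a rise apparent proliferation; nearly all actives have a fitted effect of over 55% in size.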 The essentials: as §2
Assay [7] is described as follows: qHTS of pediatric cancer cell lines to identify multiple opportunities for drug repurposing: Primary screen for Rh30 cells (AID 1347107). Note: series mostly up to about 46 µM; nearly all actives have a fitted effect of over 75% in size. The essentials:
as §2

Assay [8] can be described thus: qHTS of pediatric cancer cell lines to identify multiple opportunities for drug repurposing: Primary screen for Rh41 cells (AID 1347108). Note: nearly all actives have a fitted effect of over 70% in size. Note: potency is the fitted concentration of half-maximal effect. The essentials: as §3
Assay [9] can be described thus: qHTS of pediatric cancer cell lines to identify multiple opportunities for drug repurposing: Confirmatory screen for NB1643 cells (AID 1347109). Note: potency is the fitted concentration of half-maximal effect; nearly all actives have a fitted effect of over 45% in size. The procedure, abridged:
as §2

Assay [10] can be described thus: qHTS of pediatric cancer cell lines to identify multiple opportunities for drug repurposing: Confirmatory screen for SK-N-MC cells (AID 1347111).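 Note: potency is the fitted concentration of half-maximal effect; cells exposed to compound for 48 h before the readout; nearly all actives have a fitted effect of over 70% in size.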 The essentials: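 SK-N-MC cells at 500-1,000 cells/well in growth media were pre-incubated 5 h, then exposed to compounds at 11-point dilutions for 48 h at 37 degrees C, 5% CO2. Viability was read as CellTiter-Glo luminescence.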

Assay [11] is described as follows: qHTS of pediatric cancer cell lines to identify multiple opportunities for drug repurposing: Confirmatory screen for LAN-5 cells (AID 1347113). Note: potency is the fitted concentration of half-maximal effect; nearly all actives have a fitted effect of over 65% in size. The procedure, abridged: as §2
The nature of assay [12]: qHTS of pediatric cancer cell lines to identify multiple opportunities for drug repurposing: Confirmatory screen for DAOY cells (AID 1347114). Note: potency is the fitted concentration of half-maximal effect; nearly all actives have a fitted effect of over 65% in size. The essentials: (§4)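 Viability measured as metabolically active cells via CellTiter-Glo luminescence following 48 hours of compound exposure, 11-point dilutions in confirmatory testing. 500-1,000 cells/well plated 5 hours before dosing; controls were DMSO and 2.3 µM bortezomib.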

The nature of assay [13]: qHTS of pediatric cancer cell lines to identify multiple opportunities for drug repurposing: Confirmatory screen for U-2 OS cells (AID 1347122). Note: potency is the fitted concentration of half-maximal effect; nearly all actives have a fitted effect of over 65% in size. The essentials: as §2
Assay [14] is described as follows: qHTS of pediatric cancer cell lines to identify multiple opportunities for drug repurposing: Confirmatory screen for Rh41 cells (AID 1347123).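 Note: potency is the fitted concentration of half-maximal effect; 48 h compound exposure; nearly all actives have a fitted effect of over 60% in size.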 The procedure, abridged: as §2
Assay [15] can be described thus: qHTS of pediatric cancer cell lines to identify multiple opportunities for drug repurposing: Confirmatory screen for RD cells (AID 1347124). The procedure, abridged:
as §2

Assay [16] is described as follows: qHTS of pediatric cancer cell lines to identify multiple opportunities for drug repurposing: Confirmatory screen for Rh30 cells (AID 1347126). Note: potency is the fitted concentration of half-maximal effect; nearly all actives have a fitted effect of over 55% in size. The procedure, abridged: as §2
Assay [17] can be described thus: qHTS of pediatric cancer cell lines to identify multiple opportunities for drug repurposing: Confirmatory screen for BT-12 cells (AID 1347112). Note: potency is the fitted concentration of half-maximal effect; nearly all actives have a fitted effect of over 55% in size. The essentials:
as §2

A short description of assay [18]: qHTS of pediatric cancer cell lines to identify multiple opportunities for drug repurposing: Confirmatory screen for NB-EBc1 cells (AID 1347115). Note: potency is the fitted concentration of half-maximal effect; nearly all actives have a fitted effect of over 45% in size. The procedure, abridged: as §2
Assay [19] can be described thus: qHTS of pediatric cancer cell lines to identify multiple opportunities for drug repurposing: Confirmatory screen for SJ-GBM2 cells (AID 1347116). Note: potency is the fitted concentration of half-maximal effect; nearly all actives have a fitted effect of over 60% in size. The essentials:
as §4

A short description of assay [20]: qHTS of pediatric cancer cell lines to identify multiple opportunities for drug repurposing: Confirmatory screen for control Hh wild type fibroblast cells (AID 1347121). Note: potency is the fitted concentration of half-maximal effect; nearly all actives have a fitted effect of over 70% in size. The procedure, abridged:
as §2

Molecules are shown by their SMILES. Inconclusive results are not listed. Active and inactive are the calls of the source. Calls come from the whole dose curve; as a rule, active = well fitted curve in the direction sought with a large enough effect; inconclusive = small, poorly fitted or top-dose-only effect, or another doubt; inactive = no such curve, though single readings can be large; an effect the other way counts as inactive or inconclusive.

Regarding `CCCC(C)C1(CC)C(=O)N=C(S)NC1=O` (stereo unspecified), the Potency result in assay [1], in [2], in assay [3], in assay [4], in assay [5] and in assay [6] was “inactive” each time. For the same compound, the Potency entry in assay [7] and in assay [8] was “inactive” each time.

As for `COP(=S)(OC)Oc1ccc(S(N)(=O)=O)cc1`, the Potency result in assay [1], in [2], in assay [3], in assay [4], in [5] and in assay [6] was “inactive” throughout. Besides, the Potency result in [7] and in [8] was “inactive” in each case.

With `CCOP(=S)(OCC)O/N=C(\C#N)c1ccccc1`, the Potency result in [1], in assay [2], in assay [3], in assay [4], in assay [5] and in [6] was “inactive” throughout. For the same compound, the Potency result in [7] and in assay [8] was “inactive” in each case.

Turning to `CN1C(=O)[C@@H](NC(=O)c2cc3ccccc3[nH]2)N=C(c2ccccc2)c2ccccc21`, the Potency result in [1], in assay [2], in assay [3], in assay [5], in assay [6] and in [7] was “inactive” throughout.

Regarding `C[C@H]1C(=O)O[C@@H]2CCN3CC=C(COC(=O)[C@](C)(O)[C@]1(C)O)[C@H]23`, the Potency entry in assay [1], in assay [2], in [3], in [4], in [5] and in [6] was “inactive” throughout. In addition, the Potency result in assay [7] and in assay [8] was “inactive” throughout.

As for `Cc1c(Cl)c(=O)oc2cc(OP(=O)(OCCCl)OCCCl)ccc12`, the Potency result in assay [1], in assay [2], in assay [3], in assay [4], in assay [5] and in assay [6] was “inactive” in each case. For the same compound, the Potency result in assay [7] and in assay [8] was “inactive” throughout.

For the compound `C[N+](C)(C)CCOC(=O)C(O)(c1ccccc1)c1ccccc1`, the Potency entry in [1], in assay [2], in assay [3], in assay [4], in [5] and in assay [6] was “inactive” in each case. The Potency entry in assay [7] and in assay [8] was “inactive” in each case.

For the compound `c1cc2c(c(N3CCNCC3)c1)OCCO2`, the Potency result in [1], in assay [2], in assay [3], in assay [4], in [5] and in assay [6] was “inactive” each time. Further, the Potency entry in [7] and in assay [8] was “inactive” each time.

Consider `CCCCCCCCCCCC[N+](C)(C)CCOc1ccccc1`, for which the Potency in assay [1] is 24.6 µM (active); in assay [2], 8.41 µM (active); in [3] it was 4.9 µM (active); in assay [4], 23.7 µM (active); in [8], 16.8 µM (active); in assay [9] it was 11.7 µM (active). Also, the Potency in [10] was 7.37 µM (active); in assay [11], 14.7 µM (active); in assay [12], 18.5 µM (active); in assay [13], 13.1 µM (active); in assay [14], 7.37 µM (active); in assay [15], 18.5 µM (active). In [16], the Potency is 16.5 µM (active). Moreover, the Potency entry in [6] was “inactive”.

For `COP(=O)(OC)OC=C(Cl)Cl`, the Potency entry in [1], in [2], in assay [3], in [4], in assay [5] and in [6] was “inactive” in each case. The Potency result in assay [7] and in assay [8] was “inactive” in each case.

Regarding `CC[n+]1c(-c2ccccc2)c2cc(N)ccc2c2ccc(N)cc21`, the Potency in [1] was 3.09 µM (active); in assay [2] it was 11.9 µM (active); in [3], 1.55 µM (active); in assay [4], 13.3 µM (active); in [8] it was 3.35 µM (active); in assay [9], 11.7 µM (active). In addition, the Potency in assay [10] is 2.08 µM (active); in assay [17] it was 1.47 µM (active); in assay [11], 0.928 µM (active); in assay [12], 13.1 µM (active); in [18], 5.22 µM (active); in [19], 3.69 µM (active). In addition, the Potency was 9.27 µM (active) in assay [20], 1.65 µM (active) in [14], 14.7 µM (active) in assay [15] and 2.61 µM (active) in assay [16].

As for `CCNc1nc(Cl)nc(NCC)n1`, the Potency entry in [1], in assay [2], in assay [3], in assay [4], in assay [5] and in assay [6] was “inactive” throughout. For the same compound, the Potency result in [7] and in [8] was “inactive” throughout.

As to `O=C(O)c1nn(Cc2ccc(Cl)cc2Cl)c2ccccc12`, the Potency entry in assay [1], in assay [2], in [3], in assay [4], in assay [5] and in assay [6] was “inactive” each time. The Potency result in assay [7] and in [8] was “inactive” each time.

Consider `CNC(=O)Oc1cccc2ccccc12`, for which the Potency entry in [1], in assay [2], in assay [3], in assay [4], in assay [5] and in assay [6] was “inactive” each time. Besides, the Potency result in assay [7] and in assay [8] was “inactive” in each case.

On to `COCC(=O)N(c1c(C)cccc1C)C(C)C(=O)OC` (stereo unspecified), for which the Potency result in assay [1], in assay [2], in assay [3], in [4], in assay [5] and in assay [6] was “inactive” throughout. Further, the Potency result in assay [7] and in assay [8] was “inactive” each time.

Turning to `Cc1ccc(N=CN(C)C=Nc2ccc(C)cc2C)c(C)c1`, the Potency entry in assay [1], in assay [2], in assay [3], in [4], in assay [5] and in assay [6] was “inactive” throughout. Further, the Potency entry in [7] and in [8] was “inactive” each time.

`CCC(OC(C)=O)C(CC(C)NC)(c1ccccc1)c1ccccc1` (stereo unspecified): the Potency in [1] was 35.9 µM (active); in assay [2] it was 39 µM (active); in [3], 28.5 µM (active); in [4], 27.6 µM (active); in [8], 31 µM (active). In addition, the Potency entry in [6] was “inactive”.

Turning to `Oc1c(Br)cc(Br)cc1Br`, the Potency entry in assay [1], in assay [2], in [3], in assay [4], in assay [5] and in [6] was “inactive” throughout. Besides, the Potency result in [7] and in assay [8] was “inactive” in each case.

Take `CCN(CC)C(C)C(=O)c1ccccc1` (stereo unspecified): the Potency entry in [1], in assay [2], in assay [3], in assay [5], in assay [6] and in [7] was “inactive” each time. In addition, the Potency entry in assay [8] is “inactive”.

Regarding `CC(Cc1ccccc1)NCCCCl` (stereo unspecified), the Potency result in assay [1], in assay [2], in assay [3], in [5], in [6] and in [7] was “inactive” in each case. Besides, the Potency result in assay [8] is “inactive”.

Consider `CNC(C)Cc1ccc2c(c1)OCO2` (stereo unspecified), for which the Potency entry in [1], in assay [2], in assay [3], in assay [5], in assay [6] and in assay [7] was “inactive” each time.

Consider `COc1cc(CC(C)N)cc2c1OCO2` (stereo unspecified), for which the Potency result in assay [1], in [2], in [4], in assay [5], in assay [6] and in [7] was “inactive” in each case. Moreover, in assay [8], the Potency result is “inactive”.

Consider `O=c1n(Cl)c(=O)n(Cl)c(=O)n1Cl`, for which the Potency entry in assay [1], in assay [2], in assay [3], in [5], in assay [6] and in assay [7] was “inactive” each time. The Potency entry in [8] is “inactive”.

For `CC(CC(C(N)=O)(c1ccccc1)c1ccccc1)N(C)C` (stereo unspecified), the Potency result in assay [1], in assay [2], in assay [4], in [5], in assay [6] and in assay [7] was “inactive” each time. Besides, the Potency entry in assay [8] is “inactive”.

`CC(C)(O)C(Cl)(Cl)Cl`: the Potency result in assay [1], in assay [2], in assay [3], in [5], in assay [6] and in assay [7] was “inactive” in each case. Also, the Potency result in [8] is “inactive”.

For the compound `C[C@]12CC[C@H](O)CC1=CC[C@@H]1[C@@H]2CC[C@]2(C)C(=O)CC[C@@H]12`, the Potency result in [1], in assay [2], in assay [4], in assay [5], in [6] and in [7] was “inactive” throughout. Moreover, the Potency entry in assay [8] was “inactive”.

In the case of `CCC1(CC)C(=O)NC(=O)NC1=O`, the Potency entry in [1], in assay [2], in assay [3], in assay [5], in assay [6] and in assay [7] was “inactive” each time. The Potency entry in assay [8] is “inactive”.

The values above are taken from PubChem BioAssay (NCATS).
